Assay results: PubChem BioAssay AID1159580 (chemical genetic matrix, 2015)
Out of some 5,500 compounds screened, about 2,000 (36%) were called active. Inconclusive results (about 18%) are left out. Rule as the data show it: active = normalized growth mostly below about 0.91 (no sharp cut-off); inconclusive = no clear call, values can overlap the other calls; inactive = mostly above about 0.92. The list shows a part of the results.

Test: chemical genetic growth profiling, strain panel (AID 1159580);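 also: tested at 20 µM; growth read once vehicle control cultures reached saturation at 30 °C; 1 = growth at the plate median or of vehicle wells; lower values mean less growth of the strain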
Settings: growth OD

Measured: normalized growth

NCC1CCC(C(=O)O)CC1 (stereo not drawn)
inactive: S. cerevisiae deletion strains, locus YKL009W, strain mrt4, hits give low values 0.97 | S. cerevisiae deletion strains, locus YKL068W, hits give low values 0.984 | S. cerevisiae deletion strains, locus YKL085W, strain MDH1 (second series), hits give low values 0.985 | S. cerevisiae deletion strains, locus YKL085W, strain MDH1, hits give low values 0.985 | S. cerevisiae deletion strains, locus YKL160W, strain elf1, hits give low values 0.997 | S. cerevisiae deletion strains, locus YKL190W, strain CNB1, hits give low values 0.995 | S. cerevisiae deletion strains, locus YKR001C, strain vps1, hits give low values 1.01 | S. cerevisiae deletion strains, locus YKR026C, strain gcn3, hits give low values 0.993 | S. cerevisiae deletion strains, locus YKR091W, strain srl3, hits give low values 0.997 | S. cerevisiae deletion strains, locus YLL001W, strain dnm1, hits give low values 0.998 | S. cerevisiae deletion strains, locus YLL026W, hits give low values 0.996 | S. cerevisiae deletion strains, locus YLL041C, strain sdh2, hits give low values 0.996 | S. cerevisiae deletion strains, locus YLR027C, strain aat2, hits give low values 0.989 | S. cerevisiae deletion strains, locus YLR039C, strain RIC1, hits give low values 0.975 | S. cerevisiae deletion strains, locus YLR058C, strain SHM2, hits give low values 1 | S. cerevisiae deletion strains, locus YLR102C, strain apc9, hits give low values 0.989 | S. cerevisiae deletion strains, locus YLR113W, strain HOG1, hits give low values 1 | S. cerevisiae deletion strains, locus YLR221C, strain rsa3, hits give low values 0.984 | S. cerevisiae deletion strains, locus YLR258W, strain gsy2, hits give low values 0.999 | S. cerevisiae deletion strains, locus YLR262C, strain YPT6 (second series), hits give low values 0.984 | S. cerevisiae deletion strains, locus YLR262C, strain YPT6, hits give low values 0.953 | S. cerevisiae deletion strains, locus YLR268W, strain sec22, hits give low values 0.991 | S. cerevisiae deletion strains, locus YLR320W, strain mms22, hits give low values 0.992 | S. cerevisiae deletion strains, locus YLR330W, strain CHS5, hits give low values 0.991 | S. cerevisiae deletion strains, locus YLR342W, strain FKS1 (second series), hits give low values 0.986 | S. cerevisiae deletion strains, locus YLR342W, strain FKS1, hits give low values 0.998 | S. cerevisiae deletion strains, locus YLR357W, strain rsc2, hits give low values 0.996 | S. cerevisiae deletion strains, locus YLR370C, strain arc18, hits give low values 0.996 | S. cerevisiae deletion strains, locus YLR371W, strain rom2, hits give low values 1 | S. cerevisiae deletion strains, locus YLR384C, strain iki3, hits give low values 0.999 | S. cerevisiae deletion strains, locus YLR418C, strain cdc73, hits give low values 0.97 | S. cerevisiae deletion strains, locus YML016C, strain PPZ1, hits give low values 0.999 | S. cerevisiae deletion strains, locus YML032C, strain rad52, hits give low values 1.01 | S. cerevisiae deletion strains, locus YML120C, strain ndi1, hits give low values 0.974 | S. cerevisiae deletion strains, locus YML124C, strain tub3, hits give low values 0.998 | S. cerevisiae deletion strains, locus YMR058W, strain fet3, hits give low values 0.988 | S. cerevisiae deletion strains, locus YMR078C, strain ctf18, hits give low values 0.98 | S. cerevisiae deletion strains, locus YMR125W, strain sto1, hits give low values 0.999 | S. cerevisiae deletion strains, locus YMR129W, hits give low values 0.999 | S. cerevisiae deletion strains, locus YMR205C, strain PFK2, hits give low values 0.989 | S. cerevisiae deletion strains, locus YMR223W, strain ubp8, hits give low values 0.987 | S. cerevisiae deletion strains, locus YMR231W, strain pep5, hits give low values 0.999 | S. cerevisiae deletion strains, locus YMR307W, strain GAS1, hits give low values 1.01 | S. cerevisiae deletion strains, locus YNL067W, strain RPL9B, hits give low values 1.03 | S. cerevisiae deletion strains, locus YNL071W, strain lat1, hits give low values 0.989 | S. cerevisiae deletion strains, locus YNL153C, strain GIM3, hits give low values 1.06 | S. cerevisiae deletion strains, locus YNL183C, strain NPR1, hits give low values 0.946 | S. cerevisiae deletion strains, locus YNL209W, strain ssb2, hits give low values 1.02 | S. cerevisiae deletion strains, locus YNL233W, strain BNI4, hits give low values 1.03 | S. cerevisiae deletion strains, locus YNL248C, strain rpa49, hits give low values 0.988 | S. cerevisiae deletion strains, locus YNL250W, strain rad50, hits give low values 0.979 | S. cerevisiae deletion strains, locus YNL271C, strain bni1, hits give low values 0.978 | S. cerevisiae deletion strains, locus YNL298W, strain CLA4, hits give low values 0.987 | S. cerevisiae deletion strains, locus YNL307C, strain MCK1, hits give low values 0.999 | S. cerevisiae deletion strains, locus YNL322C, strain KRE1 (second series), hits give low values 0.992 | S. cerevisiae deletion strains, locus YNL322C, strain KRE1, hits give low values 0.991 | S. cerevisiae deletion strains, locus YNR049C, strain mso1, hits give low values 0.991 | S. cerevisiae deletion strains, locus YNR052C, strain pop2, hits give low values 0.985 | S. cerevisiae deletion strains, locus YOL006C, strain TOP1, hits give low values 1.1 | S. cerevisiae deletion strains, locus YOL012C, strain htz1 0.934 | S. cerevisiae deletion strains, locus YOL147C, strain pex11, hits give low values 0.99 | S. cerevisiae deletion strains, locus YOR001W, strain rrp6, hits give low values 0.998 | S. cerevisiae deletion strains, locus YOR061W, strain CKA2, hits give low values 1 | S. cerevisiae deletion strains, locus YOR069W, strain VPS5, hits give low values 0.986 | S. cerevisiae deletion strains, locus YOR070C, strain gyp1, hits give low values 0.993 | S. cerevisiae deletion strains, locus YOR080W, strain dia2, hits give low values 0.987 | S. cerevisiae deletion strains, locus YOR083W, strain WHI5, hits give low values 1 | S. cerevisiae deletion strains, locus YOR106W, strain vam3, hits give low values 1.01 | S. cerevisiae deletion strains, locus YOR136W, strain idh2, hits give low values 0.991 | S. cerevisiae deletion strains, locus YOR144C, strain elg1, hits give low values 1 | S. cerevisiae deletion strains, locus YOR184W, strain ser1, hits give low values 0.981 | S. cerevisiae deletion strains, locus YOR231W, strain MKK1, hits give low values 1.05 | S. cerevisiae deletion strains, locus YOR265W, strain rbl2, hits give low values 0.994 | S. cerevisiae deletion strains, locus YOR270C, strain vph1, hits give low values 0.987 | S. cerevisiae deletion strains, locus YOR290C, strain snf2, hits give low values 1.01 | S. cerevisiae deletion strains, locus YOR316C, strain cot1, hits give low values 0.992 | S. cerevisiae deletion strains, locus YPL051W, strain arl3, hits give low values 0.993 | S. cerevisiae deletion strains, locus YPL078C, strain atp4, hits give low values 0.993 | S. cerevisiae deletion strains, locus YPL106C, strain sse1, hits give low values 0.967 | S. cerevisiae deletion strains, locus YPL240C, strain hsp82, hits give low values 0.989 | S. cerevisiae deletion strains, locus YPL241C, strain CIN2, hits give low values 0.996 | S. cerevisiae deletion strains, locus YPL256C, strain CLN2, hits give low values 1.02 | S. cerevisiae deletion strains, locus YPR119W, strain clb2, hits give low values 0.994 | S. cerevisiae deletion strains, locus YPR141C, strain kar3, hits give low values 0.998 | S. cerevisiae deletion strains, locus YPR163C, strain tif3, hits give low values 0.992 | S. cerevisiae deletion strains, locus YPR167C, strain met16, hits give low values 0.989 | S. cerevisiae deletion strains, strain wtn01, hits give low values 0.979 | S. cerevisiae strains, strain wild type, hits give low values 0.995
